Measurements taken from PubChem BioAssay AID1508601 (ICCB-Longwood Screening Facility, Harvard Medical School, 2020).
Out of some 5,700 compounds screened, about 85 (1%) were called active. Rule as the data show it: active = p53-positive nuclei above about 36% (passing the limit was not always enough); inactive = the rest. The list comes from a sample in which actives are over-represented; it also holds similar structures and randomly drawn compounds.

Experiments:
[1] = p53 stabilisation in HPV-positive human cells, imaging, p53-positive nuclei imaging, 24 h, 48 h (AID 1508601); conditions: 24/48 h
[2] = molecular target: Cellular tumor antigen p53 (Homo sapiens) (UniProt P04637); assay: as above; conditions: 24/48 h, stronger effect = higher value
[3] = measured here: cell number at 24 h, Library stock concentration: 10 mM
[4] = measured here: cell number at 48 h, Library stock concentration: 10 mM
[5] = Library stock concentration: 10 mM
[6] = measured here: p53 positive nuclei at 24 h, Library stock concentration: 10 mM

Sequence of Cellular tumor antigen p53 (Homo sapiens) (P04637 whole entry, looked up): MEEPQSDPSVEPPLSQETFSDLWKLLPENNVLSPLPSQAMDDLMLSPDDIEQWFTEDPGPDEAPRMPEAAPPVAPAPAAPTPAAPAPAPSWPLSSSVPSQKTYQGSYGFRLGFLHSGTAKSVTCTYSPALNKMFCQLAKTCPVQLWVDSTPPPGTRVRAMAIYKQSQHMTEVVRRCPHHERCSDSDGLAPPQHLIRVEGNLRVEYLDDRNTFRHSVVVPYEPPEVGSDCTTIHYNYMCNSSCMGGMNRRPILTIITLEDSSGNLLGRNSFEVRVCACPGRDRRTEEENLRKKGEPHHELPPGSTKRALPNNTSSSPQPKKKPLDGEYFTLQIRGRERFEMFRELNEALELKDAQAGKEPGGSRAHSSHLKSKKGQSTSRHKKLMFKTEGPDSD

COc1ccc2c3c([nH]c2c1)C(CC(C)C)N1C(=O)C(CCC(=O)OC(C)(C)C)NC(=O)C1C3 (stereo unspecified)
nuclei count, normalised ([1]; measured here: cell number at 24 h, Library stock concentration: 46 uM): 116% | nuclei count, normalised ([1]; measured here: cell number at 24 h, Library stock concentration: 278 uM): 114% | nuclei count, normalised ([1]; measured here: cell number at 24 h, Library stock concentration: 1.67 mM): 116% | nuclei count, normalised [1, 3]: 118% | nuclei count, normalised ([1]; measured here: cell number at 48 h, Library stock concentration: 46 uM): 111% | nuclei count, normalised ([1]; measured here: cell number at 48 h, Library stock concentration: 278 uM): 106% | nuclei count, normalised ([1]; measured here: cell number at 48 h, Library stock concentration: 1.67 mM): 106% | nuclei count, normalised [1, 4]: 108% | p53-positive nuclei, normalised ([2]; Library stock concentration: 46 uM): -0.285% (inactive) | p53-positive nuclei, normalised ([2]; Library stock concentration: 278 uM): -0.0842% (inactive) | p53-positive nuclei, normalised ([2]; Library stock concentration: 1.67 mM): -0.358% (inactive) | p53-positive nuclei, normalised [2, 5]: -0.016% (inactive) | p53-positive nuclei, normalised ([2]; measured here: p53 positive nuclei at 24 h, Library stock concentration: 46 uM): -0.0846% | p53-positive nuclei, normalised ([2]; measured here: p53 positive nuclei at 24 h, Library stock concentration: 278 uM): 0.0359% | p53-positive nuclei, normalised ([2]; measured here: p53 positive nuclei at 24 h, Library stock concentration: 1.67 mM): -0.151% | p53-positive nuclei, normalised [2, 6]: 0.0251%

NOCCC(N)C(=O)O (stereo unspecified)
nuclei count, normalised ([1]; measured here: cell number at 24 h, Library stock concentration: 500 nM): 99.2% | nuclei count, normalised ([1]; measured here: cell number at 24 h, Library stock concentration: 1.5 uM): 103% | nuclei count, normalised ([1]; measured here: cell number at 24 h, Library stock concentration: 4.6 uM): 103% | nuclei count, normalised ([1]; measured here: cell number at 24 h, Library stock concentration: 13.7 uM): 107% | nuclei count, normalised ([1]; measured here: cell number at 24 h, Library stock concentration: 41 uM): 111% | nuclei count, normalised ([1]; measured here: cell number at 24 h, Library stock concentration: 123 uM): 113% | nuclei count, normalised ([1]; measured here: cell number at 24 h, Library stock concentration: 370 uM): 115% | nuclei count, normalised ([1]; measured here: cell number at 24 h, Library stock concentration: 1.111 mM): 106% | nuclei count, normalised ([1]; measured here: cell number at 24 h, Library stock concentration: 3.333 mM): 110% | nuclei count, normalised [1, 3]: 97.4% | nuclei count, normalised ([1]; measured here: cell number at 48 h, Library stock concentration: 500 nM): 98.5% | nuclei count, normalised ([1]; measured here: cell number at 48 h, Library stock concentration: 1.5 uM): 106% | nuclei count, normalised ([1]; measured here: cell number at 48 h, Library stock concentration: 4.6 uM): 104% | nuclei count, normalised ([1]; measured here: cell number at 48 h, Library stock concentration: 13.7 uM): 112% | nuclei count, normalised ([1]; measured here: cell number at 48 h, Library stock concentration: 41 uM): 113% | nuclei count, normalised ([1]; measured here: cell number at 48 h, Library stock concentration: 123 uM): 115% | nuclei count, normalised ([1]; measured here: cell number at 48 h, Library stock concentration: 370 uM): 114% | nuclei count, normalised ([1]; measured here: cell number at 48 h, Library stock concentration: 1.111 mM): 108% | nuclei count, normalised ([1]; measured here: cell number at 48 h, Library stock concentration: 3.333 mM): 112% | nuclei count, normalised [1, 4]: 102% | p53-positive nuclei, normalised ([2]; Library stock concentration: 500 nM): -0.0211% (inactive) | p53-positive nuclei, normalised ([2]; Library stock concentration: 1.5 uM): -0.092% (inactive) | p53-positive nuclei, normalised ([2]; Library stock concentration: 4.6 uM): -0.0486% (inactive) | p53-positive nuclei, normalised ([2]; Library stock concentration: 13.7 uM): -0.0639% (inactive) | p53-positive nuclei, normalised ([2]; Library stock concentration: 41 uM): 0.121% (inactive) | p53-positive nuclei, normalised ([2]; Library stock concentration: 123 uM): -0.0786% (inactive) | p53-positive nuclei, normalised ([2]; Library stock concentration: 370 uM): -0.0673% (inactive) | p53-positive nuclei, normalised ([2]; Library stock concentration: 1.111 mM): -0.0556% (inactive) | p53-positive nuclei, normalised ([2]; Library stock concentration: 3.333 mM): -0.0652% (inactive) | p53-positive nuclei, normalised [2, 5]: -0.0323% (inactive) | p53-positive nuclei, normalised ([2]; measured here: p53 positive nuclei at 24 h, Library stock concentration: 500 nM): 0.111% | p53-positive nuclei, normalised ([2]; measured here: p53 positive nuclei at 24 h, Library stock concentration: 1.5 uM): -0.132% | p53-positive nuclei, normalised ([2]; measured here: p53 positive nuclei at 24 h, Library stock concentration: 4.6 uM): -0.00649% | p53-positive nuclei, normalised ([2]; measured here: p53 positive nuclei at 24 h, Library stock concentration: 13.7 uM): -0.187% | p53-positive nuclei, normalised ([2]; measured here: p53 positive nuclei at 24 h, Library stock concentration: 41 uM): 0.0689% | p53-positive nuclei, normalised ([2]; measured here: p53 positive nuclei at 24 h, Library stock concentration: 123 uM): -0.0424% | p53-positive nuclei, normalised ([2]; measured here: p53 positive nuclei at 24 h, Library stock concentration: 370 uM): 0.0115% | p53-positive nuclei, normalised ([2]; measured here: p53 positive nuclei at 24 h, Library stock concentration: 1.111 mM): 0.0344% | p53-positive nuclei, normalised ([2]; measured here: p53 positive nuclei at 24 h, Library stock concentration: 3.333 mM): -0.136% | p53-positive nuclei, normalised [2, 6]: -0.121%
